Results taken from PubChem BioAssay AID488984 (The Scripps Research Institute Molecular Screening Center, 2010).
Unmarked numbers belong to inactive results. Activity calls are given as the source filed them. Cut-off read from the data, not from the text of the source: active = inhibition above about 55%; inactive = the rest.

test system: SARS coronavirus 3C-like protease (3CLpro, nsp5); assay: blockers of SARS 3CLpro activity – biochemical, fluorescence, set 2, late-stage follow-up (AID 488984); details: recombinant 3CLpro, fluorogenic peptide cleavage; at 100 µM; hits give high values

Row | SMILES | inhibition
1 | CC(C)(C)NC(=O)C(c1ccsc1)N(C(=O)c1cccc2c1CCCC2)C1CC1 (configuration not stated) | 34.6%
2 | CC(C)c1ccc(N(C(=O)c2cccc3c2CCCC3)C(C(=O)NC(C)(C)C)c2cccnc2)cc1 (configuration not stated) | -5.03%
3 | Cc1nccn1CC(=O)N(c1ccc(N)cc1)C(C(=O)NC(C)(C)C)c1ccsc1 (configuration not stated) | 6.79%
4 | CC(C)(C)NC(=O)C(c1ccsc1)N(C(=O)Cc1c[nH]c2ccccc12)c1ccc(F)cc1 (configuration not stated) | 17.7%
5 | CC(C)(C)NC(=O)C(c1cccnc1)N(C(=O)Cc1c[nH]c2ccccc12)c1ccc(C(C)(C)C)cc1 (configuration not stated) | 30.6%
6 | CC(=O)Nc1ccc(N(C(=O)Cn2nnc3ccccc32)C(C(=O)NC(C)(C)C)c2ccsc2)cc1 (configuration not stated) | 94.8% (active)
7 | CC(C)(C)NC(=O)C(c1cccnc1)N(C(=O)c1ccco1)c1ccc(OC(F)F)cc1 (configuration not stated) | 45.5%
8 | CC(C)(C)NC(=O)C(c1cccnc1)N(C(=O)Cc1cccc2ccccc12)c1ccc(OCF)cc1 (configuration not stated) | 3.12%
9 | CC(C)(C)NC(=O)C(c1ccsc1)N(C(=O)c1ccc(C(F)(F)F)nc1)c1ccc(C(C)(C)C)cc1 (configuration not stated) | 19.7%
10 | CC(C)(C)NC(=O)C(c1cccnc1)N(C(=O)c1ccc(C#N)cc1)c1ccc(F)cc1 (configuration not stated) | -13.5%
11 | CC(C)c1ccc(N(C(=O)c2n[nH]c3ccccc23)C(C(=O)NC(C)(C)C)c2ccsc2)cc1 (configuration not stated) | 7.3%
12 | CC(C)(C)NC(=O)C(c1cccnc1)N(C(=O)c1ccc(C(F)(F)F)nc1)c1ccc(OCF)cc1 (configuration not stated) | 13.7%
